Results filed as inconclusive are left out. Where a call stands in place of a potency, no number is given. Active and inactive are the calls of the source. Unless noted, calls come from the whole dose curve; as a rule, active = well fitted curve in the direction sought with a large enough effect in the repeat runs; inconclusive = weak or mixed curves; inactive = no such curve, though single readings can be large; an effect the other way counts as inactive or inconclusive.
What was measured:
[1] = qHTS assay for small molecules that induce genotoxicity in human embryonic kidney cells expressing luciferase-tagged ATAD5 (AID 651632); note: nearly all actives have a fitted effect of over 15% in size
In short: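 Reporter cells (HEK293T) express luciferase-tagged ATAD5, a protein that accumulates after DNA damage. Treat 16 hr at 37C/5% CO2, add Amplite, wait 30 min at RT, and read luminescence.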

[2] = qHTS assay for small molecules that induce genotoxicity in human embryonic kidney cells expressing luciferase-tagged ATAD5 - cell viability (AID 651634; calls by dose curve; note: nearly all actives have a fitted effect of over 25% in size; note: potency is the fitted concentration of half-maximal effect)
In short: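 Seeding of 2,000 HEK293T ATAD5-luciferase cells per well preceded pin-tool compound transfer. Plates sat 15.5 hr at 37C under 5% CO2, then fluorescence was read after 30 min with CellTiter-Fluor.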

[3] = qHTS assay for small molecule disruptors of the mitochondrial membrane potential - cell viability (AID 720634; calls by dose curve;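 note: human HepG2 liver cancer cells; series mostly up to about 83 µM; nearly all actives have a fitted effect of over 20% in size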)
In short: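 Measuring cytotoxicity alongside mitochondrial potential, the screen quantified ATP by luminescence in HepG2 cells after 1 hr compound incubation and a 30 min room-temperature CellTiter-Glo step.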

[4] = qHTS assay to test for compound auto fluorescence at 590 nm (red) in HepG2 cells (AID 720674)
In short: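 1 hr compound incubation on HepG2 cells, 37 C, 5% CO2; plate read ex 540 nm / em 590 nm; intensities reported as Rose Bengal sodium equivalents.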

[5] = qHTS assay to test for compound auto fluorescence at 535 nm (green) in HepG2 cells (AID 720675)
[6] = qHTS assay to test for compound auto fluorescence at 460 nm (blue) in HEK293 cells (AID 720678)
In short: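 After cell attachment (4-5 hr, 37C), compounds were pinned onto HEK293 monolayers in 10% dialyzed FBS medium. The blue channel (405/460 nm) was read following overnight culture. Equivalency was calculated against triamterene.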

[7] = qHTS assay to test for compound auto fluorescence at 535 nm (green) in HEK293 cells (AID 720680)
[8] = qHTS assay to test for compound auto fluorescence at 460 nm (blue) in HEK293 cell free culture (AID 720681)
In short: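 Blue fluorescence (Ex 405/Em 460 nm, triamterene-equivalent) was read immediately after pin transfer of compound or DMSO into medium (DMEM, 10% FBS) without cells.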

[9] = qHTS assay to test for compound auto fluorescence at 535 nm (green) in HEK293 cell free culture (AID 720682)
In short: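 Steps: dispense DMEM/10% FBS into empty wells; pin in compound or DMSO; measure fluorescence at 485/535 nm. Values are fluorescein equivalents.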

[10] = qHTS assay to test for compound auto fluorescence at 460 nm (blue) in HepG2 cell free culture (AID 720685)
In short: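 Compound (23 nL) or DMSO pinned into cell-free MEM with 10% FBS; blue fluorescence read at 405/460 nm excitation/emission, expressed as auto-fluorescence equivalency to triamterene.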

[11] = qHTS assay to test for compound auto fluorescence at 535 nm (green) in HepG2 cell free culture (AID 720686)
[12] = qHTS assay to test for compound auto fluorescence at 460 nm (blue) in HepG2 cells (AID 720687)
In short: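 Blue-channel autofluorescence (Ex/Em 405/460 nm, triamterene-equivalent) was measured after 1 hr compound exposure at 37 C, 5% CO2. Cells were HepG2, plated overnight at 37 C in MEM plus 10% FBS.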

[13] = qHTS assay for small molecule agonists of the p53 signaling pathway - cell viability (AID 651633; calls by dose curve; note: nearly all actives have a fitted effect of over 30% in size; note: potency is the fitted concentration of half-maximal effect)
In short: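 Viability counter-read: CellTiter-Glo luminescence (30 min, room temperature) in the same p53RE-bla plates. These plates had been exposed to compounds for 16 h at 37 C.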

[14] = qHTS assay to test for compound auto fluorescence at 590 nm (red) in HEK293 cell free culture (AID 720683)
In short: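 Red-channel autofluorescence of compounds in culture medium (DMEM, 10% FBS), no cells, measured at 540/590 nm. Rose Bengal sodium is the reference fluorophore for equivalence.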

[15] = qHTS assay to test for compound auto fluorescence at 590 nm (red) in HepG2 cell free culture (AID 720684)
In short: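 Steps: dispense MEM/10% FBS medium, no cells; pin compound or DMSO vehicle; read red channel, Ex/Em 540/590 nm. Output given as Rose Bengal sodium equivalents.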

[16] = qHTS assay for small molecule disruptors of the mitochondrial membrane potential (AID 720635); note: potency is the fitted concentration of half-maximal effect
In short: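 Mitochondrial membrane potential tracked with Mito-MPS dye, red aggregates (ex 540/em 590 nm) against green monomers (ex 490/em 535 nm). Compound treatment 1 hr at 37C, dye 30 min in HepG2.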

[17] = qHTS assay to test for compound auto fluorescence at 590 nm (red) in HEK293 cells (AID 720679)
In short: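 Plates of HEK293 cells (10% dialyzed FBS) are treated with 23 nL compound or DMSO vehicle after a 4-5 hr attachment period, incubated overnight at 37C, and read for red fluorescence at 540/590nm.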

[18] = molecular target: Glucocorticoid receptor (Homo sapiens) (UniProt P04150); assay: qHTS assay to identify small molecule agonists of the glucocorticoid receptor (GR) signaling pathway (AID 720691; active = well fitted activation curve with a large enough effect in the signal ratio in the repeat runs, not every such curve was filed as active; the % refers to the signal ratio)
In short: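 Reporter read-out: fluorescence intensity following 2 h room-temperature LiveBLAzer B/G FRET substrate loading. Prior step: GR-bla HeLa cells held 4 h, then treated 18 h at 37 C.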

[19] = molecular target: Glucocorticoid receptor (Homo sapiens) (UniProt P04150); assay: qHTS assay to identify small molecule antagonists of the glucocorticoid receptor (GR) signaling pathway (AID 720692; active = well fitted inhibition curve with a large enough effect in the signal ratio in the repeat runs, not every such curve was filed as active; the % refers to the signal ratio; note: potency is the fitted concentration of half-maximal effect)
In short: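 Dexamethasone (5 nM final) stimulated a stably integrated GRE-beta-lactamase reporter in HeLa cells during 18 h co-incubation with compounds; signal was quantified as fluorescence intensity of B/G FRET substrate after 2 h.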

Glucocorticoid receptor (Homo sapiens), sequence (P04150 whole entry, looked up): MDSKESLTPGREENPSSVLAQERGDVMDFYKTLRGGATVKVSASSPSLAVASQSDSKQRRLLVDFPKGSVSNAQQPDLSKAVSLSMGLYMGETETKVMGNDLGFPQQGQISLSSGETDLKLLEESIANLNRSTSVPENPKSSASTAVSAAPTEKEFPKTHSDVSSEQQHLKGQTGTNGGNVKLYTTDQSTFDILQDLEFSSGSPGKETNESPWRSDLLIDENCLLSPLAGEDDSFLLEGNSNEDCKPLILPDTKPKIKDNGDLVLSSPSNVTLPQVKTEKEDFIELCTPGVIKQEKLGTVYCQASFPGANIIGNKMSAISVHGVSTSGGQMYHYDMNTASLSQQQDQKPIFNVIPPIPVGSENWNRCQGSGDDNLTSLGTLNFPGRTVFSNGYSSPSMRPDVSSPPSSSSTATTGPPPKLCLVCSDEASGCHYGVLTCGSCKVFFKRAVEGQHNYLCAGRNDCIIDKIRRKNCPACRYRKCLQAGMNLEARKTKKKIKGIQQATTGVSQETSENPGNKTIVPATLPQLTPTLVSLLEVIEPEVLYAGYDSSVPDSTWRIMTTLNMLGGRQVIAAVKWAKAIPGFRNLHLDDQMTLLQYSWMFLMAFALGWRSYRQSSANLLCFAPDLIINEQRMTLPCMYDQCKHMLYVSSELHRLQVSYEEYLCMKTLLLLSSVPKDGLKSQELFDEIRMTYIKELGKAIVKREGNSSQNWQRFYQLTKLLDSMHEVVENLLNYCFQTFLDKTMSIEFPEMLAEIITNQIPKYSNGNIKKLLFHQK

SMILES | Potency [1] | Potency [2] | Potency [3] | outcome [4] | outcome [5] | Potency [6] | outcome [7] | Potency [8] | outcome [9] | Potency [10] | outcome [11] | Potency [12] | Potency [13] | outcome [14] | outcome [15] | Potency [16] | outcome [17] | Potency [18] | Potency [19]
COC(=O)[C@@H]1CC2=CC(=O)CC[C@]2(C)[C@@]23O[C@@H]2C[C@@]2(C)[C@@H](CC[C@@]24CCC(=O)O4)[C@H]13 | inactive | inactive | inactive | inactive | inactive | inactive | inactive | inactive | inactive | inactive | inactive | inactive |  |  |  |  |  |  | 
CCCCN(CCCC)C(=S)SSC(=S)N(CCCC)CCCC | inactive |  |  | inactive | inactive | inactive |  | inactive | inactive | inactive | inactive | inactive | inactive | inactive | inactive |  |  |  | 
CC1C2CC(CC2C2CCCC(O)C2)C1(C)C (stereo not given) | inactive | inactive |  | inactive |  | inactive |  | inactive | inactive | inactive |  |  |  | inactive | inactive | 27.3 µM (active) | inactive |  | 
Cc1nccn1-c1ccc(Sc2cccc(C3(C(N)=O)CCOCC3)c2)cc1 |  | inactive |  | inactive |  | inactive | inactive | inactive | inactive | inactive | inactive | inactive | inactive | inactive | inactive |  | inactive | inactive | 24.5 µM (active)
O=C(Nc1ccccc1)Nc1ccccc1 | inactive | inactive |  | inactive |  | inactive |  | inactive | inactive | inactive | inactive |  |  |  | inactive |  | inactive |  | 
Nc1ccc(C(=O)OCCCOC(=O)c2ccc(N)cc2)cc1 |  |  |  | inactive | inactive | inactive | inactive | inactive | inactive | inactive | inactive | inactive | inactive | inactive |  |  | inactive | inactive | inactive
CCNC(=O)N1CCN(CCCC(c2ccc(F)cc2)c2ccc(F)cc2)CC1 | inactive |  | inactive | inactive |  | inactive | inactive | inactive | inactive | inactive | inactive |  | inactive |  | inactive |  | inactive | inactive | 
CC(=O)Oc1ccc2c(c1)CC[C@@H]1[C@@H]2CC[C@]2(C)[C@@H](O)CC[C@@H]12 | inactive | inactive |  | inactive | inactive | inactive | inactive | inactive | inactive | inactive |  | inactive |  | inactive | inactive | 8.41 µM (active) | inactive |  | 
CC(C)(O)c1ccccc1CC[C@@H](SCC1(CC(=O)O)CC1)c1cccc(/C=C/c2ccc3ccc(Cl)cc3n2)c1 |  | inactive |  | inactive | inactive | inactive | inactive |  | inactive | inactive |  | inactive | 13.3 µM (active) | inactive | inactive |  | inactive |  | 
Cc1oc(C)c(C(=O)Nc2ccccc2)c1C | inactive | inactive |  | inactive | inactive | inactive | inactive | inactive | inactive | inactive |  |  |  | inactive | inactive | 27.3 µM (active) | inactive | inactive | 
COc1cc2c(N3CCN(C(=O)Nc4ccc(OC(C)C)cc4)CC3)ncnc2cc1OCCCN1CCCCC1 |  | 29.8 µM (active) | inactive | inactive | inactive | inactive | inactive | inactive | inactive | inactive |  | inactive | 5.31 µM (active) | inactive | inactive | 26.6 µM (active) | inactive | inactive | 
CSc1ccc(Oc2ccc(S(N)(=O)=O)cc2CN(C)C)cc1C | inactive |  |  | inactive |  | inactive | inactive | inactive | inactive | inactive | inactive | inactive |  | inactive | inactive |  | inactive | inactive | inactive
CN(C)CCOC1=Cc2ccccc2Sc2ccc(Cl)cc21 | inactive | inactive | inactive | inactive | inactive | inactive | inactive | inactive | inactive | inactive | inactive | inactive |  | inactive | inactive |  | inactive | inactive | 
Oc1ccc(Nc2ccccc2)cc1 | inactive |  | inactive | inactive | inactive | inactive | inactive |  | inactive | inactive | inactive | inactive | inactive | inactive | inactive | 54.5 µM (active) |  | inactive | inactive
NC(=O)N(O)[C@@H]1C=C[C@H](Oc2cccc(Oc3ccc(F)cc3)c2)C1 | inactive | inactive |  | inactive |  | inactive | inactive | inactive | inactive | inactive | inactive | inactive | inactive |  | inactive |  | inactive | inactive | 
CCCCCCOC(=O)CCCCCCCC(=O)OCCCCCC | inactive | inactive | inactive | inactive | inactive | inactive | inactive | inactive | inactive | inactive | inactive | inactive |  | inactive | inactive | inactive |  | inactive | inactive

Reference: PubChem BioAssay (Tox21)
